Here are results for 20 compounds from PubChem BioAssay (NCI).

Assay [1] is described as follows: NCI Yeast Anticancer Drug Screen. Data for the rad50 strain (AID 155).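 Also: 0% = growth of vehicle-only cultures of the same strain.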 The following applies: S. cerevisiae rad50 strain growth inhibition; at 50.0 µM; stronger effect = higher value. A digest of the protocol:
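Growth of the mutant yeast was measured after compound exposure and referenced to vehicle-treated cultures.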

Assay [2] in a line: NCI Yeast Anticancer Drug Screen. Data for the mec2-1 strain (AID 157). The following applies: S. cerevisiae mec2-1 strain, at 50.0 µM, stronger effect = higher value. A digest of the protocol: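 Test agents were screened against the mec2-1 yeast strain, with defined DNA repair or cell cycle alteration. Growth was scored as inhibition against vehicle-only controls.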
Assay [3] is described as follows: NCI Yeast Anticancer Drug Screen. Data for the sgs1 mgt1 strain (AID 161).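 Also: 0% = growth of cultures given vehicle only.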 The following applies: S. cerevisiae sgs1 mgt1 strain, at 50.0 µM, stronger effect = higher value. In a few lines:
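Read-out: growth inhibition vs vehicle controls. Cells: mutant yeast strain deficient in DNA damage repair.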

Assay [4] is described as follows: NCI Yeast Anticancer Drug Screen. Data for the cln2 rad14 strain (AID 165).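 Also: 0% = growth equal to vehicle treated cultures.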 The conditions noted are these: S. cerevisiae cln2 rad14 strain, at 50.0 µM, stronger effect = higher value. A digest of the protocol:
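Growth of compound-exposed yeast (cln2 rad14 genotype) measured and expressed as inhibition relative to vehicle.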

A short description of assay [5]: NCI Yeast Anticancer Drug Screen. Data for the bub3 strain (AID 167). The conditions noted are these: S. cerevisiae bub3 mutant strain, at 50.0 µM, stronger effect = higher value. A digest of the protocol:
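Whole-cell yeast assay. The mutant strain was incubated with compounds, and growth inhibition was determined by comparison with vehicle-treated cells.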

The nature of assay [6]: NCI Yeast Anticancer Drug Screen. Data for the mlh1 rad18 strain (AID 175). The following applies: S. cerevisiae mlh1 rad18 strain growth inhibition; at 50.0 µM; stronger effect = higher value. A digest of the protocol:
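In this whole-cell yeast screen, a strain with altered DNA damage repair is challenged with compound, and its growth is measured against matched vehicle-treated controls.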

Each structure is given as a SMILES string. This is part of a sample that, as a whole, favours compounds with a hit. Of some 79,000 tested, about 15% had one in any assay. A number with no mark means an inactive call. Calls of active or inactive are those of the source. Rule as the data show it: active = growth inhibition above about 70%; inactive = the rest.

Turning to `NCCCC(=O)NCCCCCCCCCCNC(=O)CCCN`, the growth inhibition in assay [1] was 29.3%; in assay [2], 18%; in assay [3], 19%; in assay [4] it was 15.6%; in assay [5] it was -4.45%; in assay [6], 24.4%.
Consider `CCOC(=O)C(C)C(CCC#N)(C(=O)OCC)C(=O)OCC` (stereo not given), for which the growth inhibition was -9.9% in assay [1]; -24.1% in assay [2]; -24% in assay [3]; -0.35% in assay [4]; -11.8% in assay [5]; -9.3% in assay [6].
With `CC(C)(C)c1cc(O)c(C(=O)O)cc1O`, the growth inhibition is 39.6% in assay [1]; 29.6% in assay [2]; 44.8% in assay [3]; 17.6% in assay [4]; -3.9% in assay [5]; 33.9% in assay [6].
Turning to `c1coc(C2SCSCS2)c1`, the growth inhibition in assay [1] is 0.35%; in assay [2], 5.8%; in assay [3] it was -6.7%; in assay [4] it was -13.5%; in assay [5], -8.2%; in assay [6] it was -4.2%.
Take `Nc1ccc2cc(S(=O)(=O)O)cc(O)c2c1`: the growth inhibition in assay [1] was 28.8%; in assay [2], -4.55%; in assay [3], -34.5%; in assay [4], -85.8%; in assay [5], 6.85%; in assay [6], 15.2%.
In the case of `COc1ccc(-c2coc3c4c(c(CC=C(C)C)c(O)c3c2=O)OC(C)(C)C=C4)cc1OC`, the growth inhibition in assay [1] is 29.9%; in assay [2], 13.8%; in assay [3], 10.9%; in assay [4] it was 37.7%; in assay [5], 4.1%; in assay [6], 16.8%.
For `COc1ccc(C2CC(c3cc(C)ccc3O)=NC(N)=N2)cc1` (stereo not given), the growth inhibition in assay [1] was 19.6%; in assay [2], 12.8%; in assay [3], 15.8%; in assay [4] it was 13.2%; in assay [5] it was 13.4%; in assay [6], 23.4%.
`Nc1nnc2nc(CC(=O)c3cccc([N+](=O)[O-])c3)c(CC(=O)c3cccc([N+](=O)[O-])c3)nn12`: the growth inhibition in assay [1] was 4.5%; in assay [2], 4.2%; in assay [3] it was 9.35%; in assay [4], 18.2%; in assay [5] it was 18.6%; in assay [6], 14.8%.
Take `Cc1ccc(Cc2nn(C)c(=O)n2N)cc1`: the growth inhibition in assay [1] was -7.1%; in assay [2] it was -2.5%; in assay [3], 18.6%; in assay [4], -3%; in assay [5], -13.1%; in assay [6], -18.9%.
Consider `CC1=C(Br)C(=O)C(c2c(C)cc(C)cc2C)=C(Br)C1=O`, for which the growth inhibition in assay [1] is 97.5% (active); in assay [2], 98% (active); in assay [3], 98.2% (active); in assay [4], 92.8% (active); in assay [5], 97.5% (active); in assay [6], 98.5% (active).
`Cc1cc(N(CCC#N)CCC#N)ccc1/C=C1/N=C(c2ccccc2)N(N)C1=O`: the growth inhibition in assay [1] is -2.55%; in assay [2], 13.2%; in assay [3] it was 9.9%; in assay [4], 2.7%; in assay [5] it was 5.15%; in assay [6] it was -3.3%.
As to `O=C1c2ccccc2C(O)N1CCc1c[nH]c2ccccc12` (stereo not given), the growth inhibition in assay [1] is 12.4%; in assay [2], -24.1%; in assay [3] it was -12.1%; in assay [4], 8.2%; in assay [5], 1.3%; in assay [6], -10.9%.
With `COC(=O)c1cnc2nc(N3CCOCC3)[nH]n2c1=O`, the growth inhibition in assay [1] was 8.3%; in assay [2], -0.3%; in assay [3], -1.25%; in assay [4] it was 4.1%; in assay [5] it was -4.7%; in assay [6], -10.5%.
In the case of `C(=C(Sc1ccccc1)Sc1ccccc1)C(Sc1ccccc1)c1ccccc1` (stereo not given), the growth inhibition in assay [1] is 12.5%; in assay [2], 21.9%; in assay [3] it was -5.35%; in assay [4] it was 10.8%; in assay [5], 20.7%; in assay [6], -13.6%.
`CCCCOc1ccc(C=Nc2ccc(C)cc2)cc1`: the growth inhibition in assay [1] is -6.15%; in assay [2] it was -6.2%; in assay [3], -2.45%; in assay [4] it was -8.5%; in assay [5], 7.3%; in assay [6], -20.7%.
As for `Cc1ccc(-c2nc(SCc3ccc(Cl)cc3)[nH]c(=O)c2CCO)cc1`, the growth inhibition in assay [1] was 55.5%; in assay [2] it was 14.3%; in assay [3], 38.8%; in assay [4] it was 34.4%; in assay [5], 47.7%; in assay [6], 32.2%.
Regarding `CN(CC(=O)C(O)C(O)C(O)CO)c1ccccc1` (stereo not given), the growth inhibition is -10.4% in assay [1]; -8.75% in assay [2]; -7.6% in assay [3]; -16.1% in assay [4]; -2.6% in assay [5]; -9.7% in assay [6].
In the case of `c1ccc(CCn2c(-c3ccccn3)nc3ccccc32)nc1`, the growth inhibition was 13.2% in assay [1]; -4.25% in assay [2]; 18.1% in assay [3]; -24.5% in assay [4]; 15.5% in assay [5]; 7.95% in assay [6].
`CCCN1COC(OCCN(CC)CC)C(C)(C)C1` (stereo not given): the growth inhibition in assay [1] was 7.15%; in assay [2], -4.35%; in assay [3] it was -21.3%; in assay [4], 6.7%; in assay [5], 7.2%; in assay [6] it was 12.9%.
With `Cc1ccc(NC(=O)CC2C(=O)Nc3ccccc3S2=O)c(C)c1` (stereo not given), the growth inhibition in assay [1] is -7.85%; in assay [2] it was -24.9%; in assay [3], 4.45%; in assay [4], 20.4%; in assay [5] it was 15.8%; in assay [6], -5.55%.
